Laboratory results taken from PMC5540273 (PLoS ONE, 2017).
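Note: KINOMEscan kinase panel screen.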

The molecules below were run on T1, DCAMKL1. Details: concentration: 1 μM, replicates: in singlicate; n = 1.
T1 construct: gene DCLK1
`COc1cc2ncnc(Nc3cccc(Br)c3)c2cc1OC.Cl` [GI230329] was tested, and the “%Inh” value was 25%. `CS(=O)(=O)CCNCc1nc(-c2ccc3ncnc(Nc4ccc(OCc5ccccc5)c(Cl)c4)c3c2)cs1.Cl` [GW582764] was tested, and the “%Inh” value was 13%. For `COc1ccc2cc(-c3nc(-c4ccccc4C(C)C)[nH]c3-c3ccncc3)ccc2c1` [SB-660566], the “%Inh” value was 1%. In the case of `COc1ccc(Nc2nccc(N3CCC(NC(=O)C(C)c4ccc(Cl)cc4)CC3)n2)cc1` (stereo not shown) [GSK1379812], the “%Inh” value is reported as 6%. In the case of `Cc1ccccc1-c1cc(-c2c[nH]nc2-c2ccccn2)ccn1` [GW680061], the “%Inh” value is reported as 0%. `CC[C@@H]1CO[C@H](C(=O)Nc2ccccc2)CN1c1cc(-c2ccc3c(N)n[nH]c3c2)nc(NC)n1` [GSK2376236] was tested, and the “%Inh” value was 2%. In the case of `O=C1NC(=O)C(c2ccc(Cl)cc2)=C1Nc1cccc(Cl)c1` [SB-317651], the “%Inh” value is reported as 18%. For `Cc1c(Cn2c3ccccc3n3c(=O)cc(N4CCOCC4)nc23)cccc1C(F)(F)F` [GSK2306394], the “%Inh” value was 0%. In the case of `Cc1ccc(NC(=O)Nc2ccccc2F)cc1-c1ccc(C(=O)Nc2ccncc2)cc1` [GSK1398477], the “%Inh” value is reported as 0%. `O=c1cc(N2CCOCC2)nc2n(Cc3cccc(Cl)c3Cl)c3ccccc3n12` [GSK2299009] was tested, and the “%Inh” value was 12%. In the case of `CC(=O)c1c(C)c2cnc(Nc3ccn(C)n3)nc2n(C2CCCC2)c1=O`, the “%Inh” value is reported as 0%. For `COc1cccc(CNC(=O)NC2CCN(c3ccnc(Nc4ccc(F)cc4)n3)C2)c1` (stereo not shown) [GSK1379723], the “%Inh” value was 9%. For `CC(=O)c1c(C)c2cnc(Nc3ccc(N4CCNCC4)cn3)nc2n(C2CCCC2)c1=O`, the “%Inh” value was 0%.
